The results in this text go back to ChEMBL document CHEMBL1157539, “Thousands of chemical starting points for antimalarial lead identification” (Nature, 2010).

In the first test the test system is Plasmodium falciparum. The test can be described thus: GSK_TCMDC: Inhibition of Plasmodium falciparum 3D7 in whole red blood cells, using parasite LDH activity as an index of growth. Test compounds present at 2uM. The test is classed as functional.
`COc1ccccc1NC(=O)Nc1cccc(-c2ccc(-c3nc4cccc(C)c4[nH]3)s2)c1` displayed an Inhibition of 100%.
Take `Br.CC1(C)NC(N)=NC(=N)N1OCCCOc1cccc(Cl)c1`: the Inhibition worked out at 95%.
Turning to `COC(=O)c1cccc(OCCNC2CCN(C[C@H](O)c3ccnc4ccc(OC)cc34)CC2)c1.O=C(O)C(=O)O`, the Inhibition stood at 100%.
On the same count and under the same terms, with `CC(C)c1ccc(NS(=O)(=O)c2cccc(C(=O)NC3CCN(CC4CCCCC4)CC3)c2)cc1.O=C(O)C(F)(F)F` the figure was 93%.
Take `Br.N=C(N)Nc1nc(-c2cccc(NC(=O)C(F)(F)F)c2)cs1`: the Inhibition was 94%.
The same measure, in the same setting: for `CN(C)c1ccc(C(c2ccc(N(C)C)cc2)c2cc([N+](=O)[O-])ccc2Cl)cc1` the value was 96%; for `CN(C)C1CCN(Cc2ccc(N3CCN(Cc4cccc5[nH]ccc45)CC3)nc2)CC1`, 80%.
`COc1ccc(S(=O)(=O)Nc2cc(Br)cc3c2OCCC3)cc1N1CCN(C(=O)C(Cl)(Cl)Cl)CC1` displayed an Inhibition of 90%.
The same measure, in the same setting: for `O=C(Cc1cn(-c2ccccc2)nc1-c1ccc(Cl)cc1)Nc1nccs1` the value was 88%; for `N#Cc1ccc(/C=C/C(=O)NCCCCCN2CCCN(C(=O)Nc3ccc(Cl)c(C(F)(F)F)c3)CC2)cc1`, 98%.
The same measure, in the same setting: for `CN(Cc1ccc(C#N)cc1)C1CCN(c2cc(NC(=O)c3ccc(F)cc3)ccn2)CC1.O=C(O)C(F)(F)F` the value was 86%; for `O=C(CCc1c[nH]cn1)Nc1ccc(-c2ccc(-c3nc4ccccc4[nH]3)cc2)cc1`, 98%.
With `COc1ccc2ccccc2c1CON1C(=N)N=C(N)NC1(C)C.Cl`, the Inhibition was 94%.

The subject of a further test is Plasmodium falciparum. As to the kind of experiment: GSK_TCMDC: Inhibition of Plasmodium falciparum Dd2 in whole red blood cells, using parasite LDH activity as an index of growth. Test compounds present at 2uM. The test is classed as functional.
Compound `C=CCOC(=O)N1CCC(CNCc2cccc(-c3ccc(-c4nc5cccc(C)c5[nH]4)cc3)c2)C1.O=C(O)C(F)(F)F` (stereo not drawn) came in with an Inhibition of 82%.
The same measure, in the same setting: for `COCCNCc1cccc(-c2ccc3c(Nc4ccc(Oc5cccnc5)cc4)ccnc3c2)c1` the value was 99%; for `CC(CN(C)C)C(=O)Nc1cccc(-c2ccc(-c3nc4ccccc4[nH]3)cc2)c1` (stereo not drawn), 25%.
Same read-out and setting: for `Cc1[nH]c(C)c(-c2ccc(OCCCCSc3ccncc3)cc2)c(=O)c1Br` the value was 97%; for `CC(C)N1CCN(C(=O)c2ccc(CN(C)CCCN3CCN(c4cccc(Cl)c4Cl)CC3)s2)CC1.Cl`, 35%.
On the same count and under the same terms, with `COc1ccc(Nc2nc(C)cc(NCc3ccc(-c4c(C)noc4C)cc3)n2)cc1` the figure was 50%; with `Cc1cc(Nc2cc(Cl)cc(Cl)c2)nc(N)n1`, 28%; with `O=C(Nc1cc2cc(-c3ccc(CN4CCCCC4)cc3)ccc2n2cnnc12)NC1CCCC1`, 98%.
Consider `CCc1ccc(NC(=O)c2ccc(CN3CCCN(Cc4cccc(O)c4)CC3)cc2)cc1.O=C(O)C(F)(F)F`, for which the Inhibition is 55%.
In the case of `Clc1cc2c(Nc3ccc(Oc4ccccc4)cc3)ccnc2cc1-c1ccc(CNCCN2CCOCC2)o1`, the Inhibition is given as 89%.
Same read-out and setting: for `Brc1ccc(Nc2nc(NCC3CCCO3)c3ccccc3n2)cc1` (stereo not drawn) the value was 99%; for `Cc1cc(C)cc(CC(=O)N2CCC(n3c(C)nc4ccc(C)cc43)CC2)c1`, 100%.
Consider `Br.CC1(C)NC(N)=NC(=N)N1OCCCOc1ccccc1N`, for which the Inhibition came to 95%.
Still for that read-out and setting: with `COc1cc2c(cc1OCCN1CCC(N)CC1)N(C(=O)/C=C/c1ccccc1Cl)CC2.Cl` the figure was 18%.
Same read-out and setting: with `CCOc1cc(C(=O)Nc2ccc3nc(N(CC)CC)cc(C)c3c2)cc(OCC)c1OCC` the figure was 9%; with `CCCNCc1ccc(-c2ccc(CN(CCOC)C(=O)c3cnc(C)cn3)cc2)nc1.O=C(O)C(F)(F)F`, 14%; with `COc1ccc2ncc(F)c([C@@H](O)CN3CCC(NCc4cc5c(cn4)OCS5)CC3)c2c1.Cl`, 98%.
On the same count and under the same terms, for `Cc1cccc2nc(-c3cccc(-c4ccc(NC(=O)c5cnn6cccnc56)cc4)c3)[nH]c12` the value was 73%.
As to `COC(=O)Cc1ccc(N)c2ccccc12.Cl`, the Inhibition was 0%.
Still for that read-out and setting: for `CCCCC(CC)CN1C(=O)C(c2ccccc2)(c2ccccc2)N=C1N.O=CO` (stereo not drawn) the value was 98%.
The same measure, in the same setting: for `CCCOc1cccc(C(=O)N[C@@H](Cc2ccccc2)[C@H](O)CNCc2cccc(OC)c2)c1` the value was 18%; for `CCC(C)NS(=O)(=O)c1ccc2nc(Nc3ccc(C)cc3)n(C3CCCCC3)c2c1` (stereo not drawn), 97%.
Same read-out and setting: for `CCNc1cc(C(=O)N[C@@H](Cc2ccccc2)[C@H](O)CNCc2cccc(-c3cncnc3)c2)cc(N2CCCC2=O)c1.O=C(O)C(F)(F)F` the value was 96%.
`O=C(O)C(F)(F)F.O=S(=O)(NC1CCN(c2ccnc3cc(Cl)ccc23)C1)c1ccc(C(F)(F)F)cc1` (stereo not drawn) registered an Inhibition of 98%.
Still for that read-out and setting: with `O=[N+]([O-])c1cccc(-c2ccc(C=NNc3cc(N4CCCC4)nc(N4CCCC4)n3)o2)c1` the figure was 67%; with `O=c1c(Br)c(C(F)(F)F)[nH]c2ccc(Oc3ccccc3)cc12`, 17%; with `O=C(O)C(F)(F)F.O=c1ccc2ccc(F)c3c2n1CC3CN1CCC(NCc2cccc(-c3cccs3)c2)CC1` (stereo not drawn), 75%.
The same measure, in the same setting: with `COc1ccccc1NC(=O)Nc1cccc(-c2ccc(-c3nc4cccc(C)c4[nH]3)s2)c1` the figure was 46%; with `Br.CC1(C)NC(N)=NC(=N)N1OCCCOc1cccc(Cl)c1`, 95%; with `COC(=O)c1cccc(OCCNC2CCN(C[C@H](O)c3ccnc4ccc(OC)cc34)CC2)c1.O=C(O)C(=O)O`, 96%.
`CC(C)c1ccc(NS(=O)(=O)c2cccc(C(=O)NC3CCN(CC4CCCCC4)CC3)c2)cc1.O=C(O)C(F)(F)F` displayed an Inhibition of 69%.
On the same count and under the same terms, for `Br.N=C(N)Nc1nc(-c2cccc(NC(=O)C(F)(F)F)c2)cs1` the value was 24%.
Compound `CN(C)c1ccc(C(c2ccc(N(C)C)cc2)c2cc([N+](=O)[O-])ccc2Cl)cc1` yielded an Inhibition of 67%.
The same measure, in the same setting: for `CN(C)C1CCN(Cc2ccc(N3CCN(Cc4cccc5[nH]ccc45)CC3)nc2)CC1` the value was 17%; for `COc1ccc(S(=O)(=O)Nc2cc(Br)cc3c2OCCC3)cc1N1CCN(C(=O)C(Cl)(Cl)Cl)CC1`, 51%; for `O=C(Cc1cn(-c2ccccc2)nc1-c1ccc(Cl)cc1)Nc1nccs1`, 8%.
For the compound `N#Cc1ccc(/C=C/C(=O)NCCCCCN2CCCN(C(=O)Nc3ccc(Cl)c(C(F)(F)F)c3)CC2)cc1`, the Inhibition is 13%.
Still for that read-out and setting: for `CN(Cc1ccc(C#N)cc1)C1CCN(c2cc(NC(=O)c3ccc(F)cc3)ccn2)CC1.O=C(O)C(F)(F)F` the value was 10%; for `O=C(CCc1c[nH]cn1)Nc1ccc(-c2ccc(-c3nc4ccccc4[nH]3)cc2)cc1`, 70%.
The same measure, in the same setting: with `COc1ccc2ccccc2c1CON1C(=N)N=C(N)NC1(C)C.Cl` the figure was 5%.
